The values below come from ChEMBL document CHEMBL3988442, “University of Dundee, Small-Polar-MMV Screening Library” (2021).

What all share (set-up): scale not given: direction of the effect not stated beside the values
For test [1], the target named is Protein translocase subunit SecA (Escherichia coli (strain K12)) (UniProt P10408). In words: Assay to Identify E. coli SecA ATPase Inhibitors. Format: functional. The conditions noted are these: 30 µM.
For test [2], the target named is T1, Ubiquitin-activating enzyme e1, putative (Leishmania donovani (strain BPK282A1)) (UniProt E9BSI1).
T1 sequence (whole entry): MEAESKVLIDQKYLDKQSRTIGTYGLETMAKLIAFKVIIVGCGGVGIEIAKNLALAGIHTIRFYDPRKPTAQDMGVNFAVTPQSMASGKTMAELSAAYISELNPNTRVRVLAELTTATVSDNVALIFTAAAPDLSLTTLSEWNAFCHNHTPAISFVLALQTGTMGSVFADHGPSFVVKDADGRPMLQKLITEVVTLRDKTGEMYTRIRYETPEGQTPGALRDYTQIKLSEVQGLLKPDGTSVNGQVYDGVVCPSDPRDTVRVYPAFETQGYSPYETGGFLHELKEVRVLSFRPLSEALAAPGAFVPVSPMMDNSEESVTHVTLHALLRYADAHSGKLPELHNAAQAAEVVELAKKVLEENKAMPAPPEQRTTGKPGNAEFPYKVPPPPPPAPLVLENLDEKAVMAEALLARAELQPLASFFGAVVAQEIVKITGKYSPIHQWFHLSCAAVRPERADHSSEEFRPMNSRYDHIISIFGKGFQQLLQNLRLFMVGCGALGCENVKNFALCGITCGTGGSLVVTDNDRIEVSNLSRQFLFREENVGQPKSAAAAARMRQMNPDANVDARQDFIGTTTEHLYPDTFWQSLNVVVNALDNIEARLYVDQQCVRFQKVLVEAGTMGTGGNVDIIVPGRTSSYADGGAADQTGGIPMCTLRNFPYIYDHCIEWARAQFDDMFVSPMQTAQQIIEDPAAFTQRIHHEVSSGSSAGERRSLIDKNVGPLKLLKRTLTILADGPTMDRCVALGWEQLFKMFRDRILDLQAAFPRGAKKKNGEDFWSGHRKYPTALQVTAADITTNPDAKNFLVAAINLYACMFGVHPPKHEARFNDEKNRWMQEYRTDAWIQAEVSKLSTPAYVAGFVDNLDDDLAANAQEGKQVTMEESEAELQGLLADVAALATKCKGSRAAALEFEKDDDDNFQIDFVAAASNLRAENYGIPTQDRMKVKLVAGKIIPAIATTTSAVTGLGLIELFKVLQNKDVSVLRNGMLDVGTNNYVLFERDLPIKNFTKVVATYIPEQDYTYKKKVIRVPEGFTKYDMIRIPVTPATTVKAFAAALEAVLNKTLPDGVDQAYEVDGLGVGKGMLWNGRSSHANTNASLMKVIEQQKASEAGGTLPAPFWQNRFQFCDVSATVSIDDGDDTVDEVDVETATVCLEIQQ
In words: Leishmania donovani Ubiquitin Activating Enzyme (LdE1). It is filed as functional. Conditions: 30 µM.

In test [3] the target is AMP-activated protein kinase, AMPK (Homo sapiens) (UniProt P54646+O43741+P54619+Q9UGJ0+Q9Y478+Q13131+Q9UGI9). In words: AMP-dependent Kinase enzyme assay. An in vitro enzyme assay that detects ADP turnover that is directly proportional to AMPK activity. This uses naive AMPK that is activated during the assay with MK-8722. Conditions: 30 µM. Format: functional.
The target of test [4] is Sialic acid-binding Ig-like lectin 9 (Homo sapiens) (UniProt Q9Y336). In words: Hs-Siglec9 ALPHAscreen SOP 20170721. Conditions: 10 µM.
A further test concerns Trypanosoma cruzi. Briefly: Trypanosoma cruzi phosphomannomutase and mannose-1-phosphate guanylyltransferase assay. It is filed as functional. Conditions: 10 µM.
The target of test [5] is T2, Arginase-2, mitochondrial (Homo sapiens) (UniProt P78540).
T2 sequence (whole entry): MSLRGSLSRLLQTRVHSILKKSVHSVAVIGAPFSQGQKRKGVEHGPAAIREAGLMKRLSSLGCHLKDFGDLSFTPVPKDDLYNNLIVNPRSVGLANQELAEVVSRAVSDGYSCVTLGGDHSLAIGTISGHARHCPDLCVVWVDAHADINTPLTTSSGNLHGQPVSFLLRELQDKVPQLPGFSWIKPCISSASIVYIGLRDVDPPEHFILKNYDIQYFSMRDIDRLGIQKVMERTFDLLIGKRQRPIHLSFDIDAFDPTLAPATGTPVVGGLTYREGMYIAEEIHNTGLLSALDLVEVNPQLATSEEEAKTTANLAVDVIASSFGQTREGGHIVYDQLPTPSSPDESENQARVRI
In words: in vitro enzyme assay to detect the production of urea directly proportional to the activity of Arginase II. Note: in the data most compounds retested in dose-response had high values. Format: functional. The conditions noted are these: 33.3 µM.

Test [6] concerns the target T3, Proteasome subunit beta (Trypanosoma cruzi) (UniProt O96673).
T3 sequence (whole entry): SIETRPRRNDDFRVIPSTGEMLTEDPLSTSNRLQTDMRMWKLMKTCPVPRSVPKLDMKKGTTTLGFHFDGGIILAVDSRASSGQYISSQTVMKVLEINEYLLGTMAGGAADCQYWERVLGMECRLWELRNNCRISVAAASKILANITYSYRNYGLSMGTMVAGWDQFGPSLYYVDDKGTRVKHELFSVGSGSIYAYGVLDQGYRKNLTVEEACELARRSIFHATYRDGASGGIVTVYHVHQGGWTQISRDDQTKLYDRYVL
In words: Trypanosoma cruzi proteasome chymotrypsin-like activity (TcProtChymo) assay. Note: in the data most compounds retested in dose-response had high values. Format: functional. The conditions noted are these: 9.37 µM.

Another test is filed under the species Homo sapiens. In words: To identify inhibition of the IFN signalling (Jak-Stat) pathway via expression of an eGFP reporter gene under the control of an IFN-stimulated response element (ISRE) containing MxA promoter. Format: functional. Conditions: 30 µM. (In general: Reporter assays use an easily measured gene product as a stand-in for the process of interest.)

Test [7] concerns the target T4, Tyrosyl-tRNA synthetase, putative (Trypanosoma cruzi (strain CL Brener)) (UniProt Q4DSP6).
T4 sequence (whole entry): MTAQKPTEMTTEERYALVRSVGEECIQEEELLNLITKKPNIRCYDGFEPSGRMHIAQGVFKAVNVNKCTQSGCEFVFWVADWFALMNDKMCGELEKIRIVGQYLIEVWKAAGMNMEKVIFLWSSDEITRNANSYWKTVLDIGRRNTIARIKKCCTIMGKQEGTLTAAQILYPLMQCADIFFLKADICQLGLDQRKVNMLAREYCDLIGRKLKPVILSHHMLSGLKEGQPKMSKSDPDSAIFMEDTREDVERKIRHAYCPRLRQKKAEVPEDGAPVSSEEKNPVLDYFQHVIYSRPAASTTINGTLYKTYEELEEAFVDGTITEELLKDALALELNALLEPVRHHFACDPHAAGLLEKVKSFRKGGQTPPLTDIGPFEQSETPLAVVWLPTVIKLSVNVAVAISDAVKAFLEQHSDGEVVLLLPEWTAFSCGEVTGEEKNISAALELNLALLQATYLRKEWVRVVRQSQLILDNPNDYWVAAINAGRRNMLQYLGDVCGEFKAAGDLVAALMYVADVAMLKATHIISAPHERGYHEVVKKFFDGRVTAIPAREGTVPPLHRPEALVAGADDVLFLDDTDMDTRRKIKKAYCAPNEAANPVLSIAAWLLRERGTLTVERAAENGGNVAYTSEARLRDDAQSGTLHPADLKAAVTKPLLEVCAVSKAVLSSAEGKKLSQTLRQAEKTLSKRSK
Briefly: Trypanosoma cruzi tyrosyl tRNA synthetase (TcYRS) _High Tyrosine SOP. Note: in the data most compounds retested in dose-response had high values. Conditions: 30 µM. Format: functional.

The target of test [8] is T4, Tyrosyl-tRNA synthetase, putative (Trypanosoma cruzi (strain CL Brener)). In words: Trypanosoma cruzi tyrosyl tRNA synthetase (TcYRS) SOP. Format: functional. The conditions noted are these: 30 µM.
The target of test [9] is Chromo domain-containing protein 1 (Saccharomyces cerevisiae (strain ATCC 204508 / S288c) (Baker's yeast)) (UniProt P32657). Briefly: ScCHD-1 Enzyme Inhibition Assay. Note: in the data most compounds retested in dose-response had high values. Format: functional. Conditions: 30 µM.

Each structure is given as a SMILES string. For some of these results: Measured potencies and affinities stand elsewhere.

Sialic acid-binding Ig-like lectin 9 (Homo sapiens), sequence (Q9Y336 whole entry): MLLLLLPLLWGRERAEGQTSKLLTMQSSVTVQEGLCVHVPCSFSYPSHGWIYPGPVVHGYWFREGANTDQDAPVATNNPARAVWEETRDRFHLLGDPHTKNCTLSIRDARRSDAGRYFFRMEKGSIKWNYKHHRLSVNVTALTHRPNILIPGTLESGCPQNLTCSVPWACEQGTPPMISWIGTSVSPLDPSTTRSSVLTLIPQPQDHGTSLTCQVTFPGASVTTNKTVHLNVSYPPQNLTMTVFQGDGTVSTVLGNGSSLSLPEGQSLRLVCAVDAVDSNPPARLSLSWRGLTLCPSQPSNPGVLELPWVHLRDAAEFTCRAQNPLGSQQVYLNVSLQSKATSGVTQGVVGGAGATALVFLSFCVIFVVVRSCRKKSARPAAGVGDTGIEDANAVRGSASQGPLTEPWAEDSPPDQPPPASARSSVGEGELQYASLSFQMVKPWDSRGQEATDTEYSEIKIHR
Chromo domain-containing protein 1 (Saccharomyces cerevisiae (strain ATCC 204508 / S288c) (Baker's yeast)), sequence (P32657 whole entry, the tested form may be a part): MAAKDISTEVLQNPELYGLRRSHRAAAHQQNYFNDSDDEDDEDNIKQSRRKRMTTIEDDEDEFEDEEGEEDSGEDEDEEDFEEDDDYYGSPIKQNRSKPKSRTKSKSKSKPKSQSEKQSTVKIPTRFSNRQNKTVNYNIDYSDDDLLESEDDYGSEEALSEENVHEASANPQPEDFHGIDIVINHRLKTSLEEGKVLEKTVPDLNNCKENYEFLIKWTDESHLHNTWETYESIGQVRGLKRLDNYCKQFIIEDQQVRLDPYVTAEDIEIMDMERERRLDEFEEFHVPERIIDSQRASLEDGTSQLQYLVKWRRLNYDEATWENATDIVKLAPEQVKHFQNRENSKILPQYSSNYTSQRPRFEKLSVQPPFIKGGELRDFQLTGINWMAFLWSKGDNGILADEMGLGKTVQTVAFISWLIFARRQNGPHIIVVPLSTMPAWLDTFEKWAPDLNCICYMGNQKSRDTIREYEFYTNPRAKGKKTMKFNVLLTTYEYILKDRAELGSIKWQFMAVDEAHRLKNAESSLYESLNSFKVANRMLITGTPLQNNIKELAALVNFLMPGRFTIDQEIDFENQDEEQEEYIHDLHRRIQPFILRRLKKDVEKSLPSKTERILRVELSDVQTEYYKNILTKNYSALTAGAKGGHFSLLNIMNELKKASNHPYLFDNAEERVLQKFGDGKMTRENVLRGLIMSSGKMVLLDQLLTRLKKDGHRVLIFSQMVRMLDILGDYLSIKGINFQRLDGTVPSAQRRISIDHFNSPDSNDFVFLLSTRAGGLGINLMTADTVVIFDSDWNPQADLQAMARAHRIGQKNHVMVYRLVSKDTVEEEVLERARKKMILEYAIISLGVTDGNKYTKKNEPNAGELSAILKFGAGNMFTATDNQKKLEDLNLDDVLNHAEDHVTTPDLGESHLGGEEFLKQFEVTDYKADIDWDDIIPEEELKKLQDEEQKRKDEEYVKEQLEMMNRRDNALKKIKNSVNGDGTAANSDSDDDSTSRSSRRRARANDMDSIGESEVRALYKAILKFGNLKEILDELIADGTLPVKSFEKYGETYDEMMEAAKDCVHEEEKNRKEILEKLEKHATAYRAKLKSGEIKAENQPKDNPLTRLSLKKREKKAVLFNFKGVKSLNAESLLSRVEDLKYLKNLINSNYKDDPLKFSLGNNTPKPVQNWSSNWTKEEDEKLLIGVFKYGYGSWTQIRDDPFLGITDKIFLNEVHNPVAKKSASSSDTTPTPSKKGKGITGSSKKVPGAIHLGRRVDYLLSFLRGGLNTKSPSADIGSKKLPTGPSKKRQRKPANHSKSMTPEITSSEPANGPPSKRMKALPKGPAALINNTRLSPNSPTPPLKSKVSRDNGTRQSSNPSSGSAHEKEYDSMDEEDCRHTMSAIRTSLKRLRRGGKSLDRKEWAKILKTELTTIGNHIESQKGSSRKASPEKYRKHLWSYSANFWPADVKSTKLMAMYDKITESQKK
Protein translocase subunit SecA (Escherichia coli (strain K12)), sequence (P10408 whole entry): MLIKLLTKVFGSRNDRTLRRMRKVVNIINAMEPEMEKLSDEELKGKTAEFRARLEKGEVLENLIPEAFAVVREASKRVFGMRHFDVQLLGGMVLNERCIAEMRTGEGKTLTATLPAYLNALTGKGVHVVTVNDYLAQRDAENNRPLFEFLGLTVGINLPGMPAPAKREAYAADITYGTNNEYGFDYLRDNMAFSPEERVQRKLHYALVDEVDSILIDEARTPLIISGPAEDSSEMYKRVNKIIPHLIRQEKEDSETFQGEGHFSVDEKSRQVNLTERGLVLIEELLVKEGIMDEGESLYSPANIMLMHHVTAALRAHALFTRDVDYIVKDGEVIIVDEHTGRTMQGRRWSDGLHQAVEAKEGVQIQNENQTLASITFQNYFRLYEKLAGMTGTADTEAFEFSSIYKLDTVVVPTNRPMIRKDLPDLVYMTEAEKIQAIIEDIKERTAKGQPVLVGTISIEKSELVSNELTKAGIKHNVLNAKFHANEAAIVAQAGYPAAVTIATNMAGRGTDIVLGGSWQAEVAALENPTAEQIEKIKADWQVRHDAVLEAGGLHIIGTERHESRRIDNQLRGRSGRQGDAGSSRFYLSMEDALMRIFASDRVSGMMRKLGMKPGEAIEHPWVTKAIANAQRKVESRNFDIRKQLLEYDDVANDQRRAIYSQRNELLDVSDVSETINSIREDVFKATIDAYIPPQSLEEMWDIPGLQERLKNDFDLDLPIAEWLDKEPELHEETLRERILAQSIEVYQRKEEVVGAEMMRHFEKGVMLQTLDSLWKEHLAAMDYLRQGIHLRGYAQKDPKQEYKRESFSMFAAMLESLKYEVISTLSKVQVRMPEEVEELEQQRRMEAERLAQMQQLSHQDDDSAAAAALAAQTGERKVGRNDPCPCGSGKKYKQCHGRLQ

`Cc1ncsc1C(=O)NCc1cccs1`: the Percent Effect was 0.275% in [1]; 16.2% in test [2]; -1.61% in test [3]; 5.83% in test [4]; 0.464% in the test on Trypanosoma cruzi; 0.185% in [5]. For the same molecule, the Percent Effect in test [6] was 14%; in the test listed under Homo sapiens it was 21.8%; in test [7], 6.93%; in [8] it was 23.2%; in test [9], -4.46%.

For the molecule `Cc1c(C(=O)NCC2CCCO2)nnn1-c1cccc2c1CCN(C)C2` (stereo not drawn), the Percent Effect is -7.71% in test [1]; 2.63% in [2]; -11.9% in test [3]; -4.47% in test [4]; -1.27% in the test on Trypanosoma cruzi; 2.37% in test [5]. The Percent Effect was 6.42% in test [6]; 27.2% in the test listed under Homo sapiens; -1.06% in [7]; -2.6% in [8]; 88% in test [9].

For `COc1ccc(NC(=O)Cn2nc(C)ccc2=O)cc1OC`, the Percent Effect in test [1] was -3.84%; in [2], -1.33%; in test [3], 2.94%; in test [4], 4.69%; in the test with Trypanosoma cruzi it was -0.786%; in [5] it was -5.46%. Also, the Percent Effect in [6] was 7.39%; in the test listed under Homo sapiens, -3.33%; in test [7], 3.17%; in [8], 5.13%; in [9] it was 0.459%.

In the case of `CCCS(=O)(=O)NC(C)C(=O)NCc1ccc(N2CCCC2)nc1` (stereo not drawn), the Percent Effect was -3.52% in [1]; 16.2% in test [2]; -27.4% in test [3]; -2.65% in test [4]; -0.66% in the test on Trypanosoma cruzi; -4.01% in test [5]. The Percent Effect in test [6] is 12.8%; in the test listed under Homo sapiens, 5.44%; in test [7], 13.3%; in [8] it was 13.6%; in [9] it was -7.91%.

Turning to `CCCOCC(=O)NS(=O)(=O)c1ccc2c(c1)OCCCO2`, the Percent Effect in [1] is -8.22%; in test [2] it was 0%; in test [3], 0.981%; in test [4] it was -3.65%; with Trypanosoma cruzi it was -6.07%; in test [5], 0%. The Percent Effect is -0.423% in test [6]; 13.9% in the test listed under Homo sapiens; -2.46% in [7]; -6.17% in test [8]; 1.45% in test [9].

`COc1cccc(C(=O)N2CCCCC2CNC(N)=O)c1` (stereo not drawn): the Percent Effect in test [1] is -9.94%; in test [2], 5.26%; in test [3] it was 4.5%; in [4], 4.83%; with Trypanosoma cruzi, -4.58%; in [5], -3.6%. Also, the Percent Effect was found to be 0.0846% in [6]; 1.79% in the test filed under Homo sapiens; 3.45% in test [7]; 6.17% in test [8]; 0.323% in test [9].

With `Cc1cc(N2CCN(Cc3nccn3C)CC2)cc(C)n1`, the Percent Effect was -3.69% in test [1]; 1.39% in test [2]; -5.16% in test [3]; -5.41% in test [4]; -5.93% in the test with Trypanosoma cruzi; -0.883% in [5]. Moreover, the Percent Effect in test [6] was 12.1%; in the test listed under Homo sapiens, -10.6%; in [7] it was 0%; in [8] it was -2.56%; in test [9] it was -1.23%.

With `CC(=O)N1CCN(C(=O)CN2CCc3c(ncn3C3CC3)C2)CC1`, the Percent Effect was -0.513% in test [1]; 19% in [2]; -1.56% in test [3]; -4.08% in test [4]; 1.33% in the test with Trypanosoma cruzi; 5.38% in test [5]. In addition, the Percent Effect in [6] is 17.5%; in the test listed under Homo sapiens it was 11.7%; in test [7], 1.04%; in test [8], 5.06%; in [9], -19.7%.
